Reference: PubChem BioAssay (NCI)
The panel holds about 79,000 compounds, 15% with a hit somewhere; the sample as a whole holds those more often. No stated cut-off is given here; in the data, active means growth inhibition above about 70%; inactive means the rest.

Columns and labels:
[1] = NCI Yeast Anticancer Drug Screen. Data for the rad50 strain (AID 155);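 further: 0% = growth of vehicle-only cultures of the same strain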; details: S. cerevisiae rad50 strain growth inhibition; at 50.0 µM; hits give high values
In short: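 Vehicle-treated cultures provide the reference for the growth inhibition reported for compound-exposed, repair-deficient yeast.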

[2] = NCI Yeast Anticancer Drug Screen. Data for the mec2-1 strain (AID 157); details: S. cerevisiae mec2-1 strain, at 50.0 µM, hits give high values
In short: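 Growth inhibition is read against vehicle-treated controls after compound exposure of the mec2-1 yeast strain, which is defective in DNA damage repair or cell cycle control.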

[3] = NCI Yeast Anticancer Drug Screen. Data for the sgs1 mgt1 strain (AID 161);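 further: 0% = growth of cultures given vehicle only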; details: S. cerevisiae sgs1 mgt1 strain, at 50.0 µM, hits give high values
In short: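 Growth of a repair-deficient yeast mutant was monitored after compound treatment and expressed as inhibition relative to vehicle-treated cultures.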

[4] = NCI Yeast Anticancer Drug Screen. Data for the cln2 rad14 strain (AID 165);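 further: 0% = growth equal to vehicle treated cultures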; details: S. cerevisiae cln2 rad14 strain, at 50.0 µM, hits give high values
In short: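 Growth inhibition, relative to vehicle-treated controls, is the read-out. The test organism is a yeast strain with defined genetic alterations, cln2 rad14.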

[5] = NCI Yeast Anticancer Drug Screen. Data for the bub3 strain (AID 167); details: S. cerevisiae bub3 mutant strain, at 50.0 µM, hits give high values
In short: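 Mutant yeast screening strain plus compound; vehicle-treated cultures serve as the 0% inhibition reference.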

[6] = NCI Yeast Anticancer Drug Screen. Data for the mlh1 rad18 strain (AID 175); details: S. cerevisiae mlh1 rad18 strain growth inhibition; at 50.0 µM; hits give high values
In short: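 Cells of a genetically altered yeast strain, deficient in DNA damage repair, were treated with compound. Their growth was then compared with that of vehicle-treated cultures to give inhibition.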

Measured: growth inhibition

COC(=O)c1ccc(CSc2ccccc2NC(=S)Nc2cccc(C(F)(F)F)c2)o1
inactive: [1] -3.65% | [2] -20.2% | [3] -1.15% | [4] 4.65% | [5] -18.4% | [6] -7.6%

CC1CN(Cc2ccccc2)C(=O)C1=O (stereo unspecified)
inactive: [1] -20.4% | [2] 17.1% | [3] -21.3% | [4] -12.7% | [5] -9.8% | [6] -11.9%

NC1=NC(c2ccccc2)C2=C(N1)C(=O)N(c1ccc(Br)cc1)C2 (stereo unspecified)
inactive: [1] 43.3% | [2] -7.75% | [3] -2.45% | [4] -12.3% | [5] 7.7% | [6] -2.65%

CO[C@H]1C[C@H]2[C@@H]3CCC4=CC(=O)CC[C@]4(C)[C@H]3CC[C@]2(C)[C@@]1(O)C(=O)CO
inactive: [1] -7.35% | [2] -9.25% | [3] -17% | [4] -14.9% | [5] -11.7% | [6] -27.6%

NNC(=O)c1ccc(OCc2nc3ccccc3[nH]2)cc1
inactive: [1] -14.8% | [2] -31.9% | [3] 1.2% | [4] 5.1% | [5] -87.2% | [6] -18.7%

N#C/C(=C\C1CCCC([N+](=O)[O-])C1)C1CCC([N+](=O)[O-])CC1 (stereo unspecified)
inactive: [1] -0.55% | [2] 5.3% | [3] -7.15% | [4] -6.5% | [5] -5.05% | [6] 2.85%

O=C1c2ccccc2C(=O)N1CNc1ccccc1Cl
inactive: [1] 27.8% | [2] 8.95% | [3] 23.2% | [4] 18.2% | [5] 18.2% | [6] 17.3%

O=[N+]([O-])c1c(F)cc(F)cc1F
inactive: [1] -11% | [2] 5.75% | [3] -5.15% | [4] -19.9% | [5] 2.55% | [6] -6.65%

CC(=O)N[C@]1(C)CCC2C[C@H]1C(C)=NC2(C)C
inactive: [1] -5.55% | [2] 4.05% | [3] -2.5% | [4] 12.2% | [5] 1.3% | [6] -14.4%

CC(=O)Nc1cc(C(C)=O)ccc1C(C)=O
inactive: [1] -5.8% | [2] -6.2% | [3] 6% | [4] 2.35% | [5] -0.5% | [6] 12.7%

Nc1ncnc2c1nnn2C1CCC(CP(=O)(O)O)C1 (stereo unspecified)
inactive: [1] 8.05% | [2] 4.45% | [3] -4.65% | [4] 17.9% | [5] 7.3% | [6] 21.6%

CCN(CC)c1ccc(Br)cc1
inactive: [1] 32.9% | [2] 4% | [3] 4.55% | [4] -2.5% | [5] 14.2% | [6] 33.9%

S=C(SCc1nc(-c2ccc(Cl)cc2)no1)N1CCSCC1
inactive: [1] -1.9% | [2] -24.9% | [3] 17.9% | [4] -2.6% | [5] -3.25% | [6] -9.4%

Nc1nc(O)cc(=O)[nH]1
inactive: [1] 3.35% | [2] -1.95% | [3] -0.65% | [4] -8.5% | [5] 2.35% | [6] -3.25%

O=C1CC2C=CC(O)C(C1)C2 (stereo unspecified)
inactive: [1] -20.3% | [2] 1.65% | [3] -30.6% | [4] 21.1% | [5] -58.2% | [6] -109%

CCCCCCC(/C=N/Nc1ccccn1)=C\c1ccccc1
inactive: [1] -5.05% | [2] -0.95% | [3] 2.55% | [4] -7.6% | [5] -4.1% | [6] -21.9%

COc1ccc2c(C)cc(N/N=C(\C)C=O)nc2c1
inactive: [1] 19.9% | [2] 19.4% | [3] 18.8% | [4] 11.9% | [5] 10.8% | [6] -9.45%

COc1ccc(C2NC(C(=O)O)Cc3c2[nH]c2ccccc32)cc1OC (stereo unspecified)
inactive: [1] -12.2% | [2] -5.6% | [3] -14.8% | [4] -12.9% | [5] -4.3% | [6] -22%

CCOC(=O)c1ccc(N=NC2Sc3nc4ccccc4n3C2=O)cc1 (stereo unspecified)
inactive: [1] -23.6% | [2] -2.4% | [3] -2.65% | [4] -51.4% | [5] 21.8% | [6] -6.3%

CC(=O)Oc1c(OC(C)C)c(C)c(O[Si](C(C)C)(C(C)C)C(C)C)c2[nH]c3ccccc3c12
inactive: [1] 33.9% | [2] -5.05% | [3] -23.2% | [4] -10.9% | [5] -12.4% | [6] -29.7%

O=c1[nH]c(-c2cccc(F)c2)nc2ccccc12
inactive: [1] 16.9% | [2] -10.9% | [3] 3.1% | [4] 19.2% | [5] -7.4% | [6] 10.2%

CC(=O)NNC(=S)N/C=C(\C#N)C(=O)c1ccc2ccccc2c1
inactive: [1] -59.4% | [2] -22.2% | [3] -12.7% | [4] -1.1% | [5] -25.5% | [6] -53%

NNc1ccc(C(=O)O)cc1
inactive: [1] -3.6% | [2] 12.1% | [3] -2.1% | [4] 11% | [5] -2.35% | [6] -4.9%

COc1cc(Br)c2ncccc2c1
inactive: [1] 1.75% | [2] -0.6% | [3] 3.85% | [4] 4.05% | [5] 2.2% | [6] -14.5%

CN(CC1NCCCC1O)C12CC3CC(CC(C3)C1)C2 (stereo unspecified)
inactive: [1] 0.5% | [2] -6.65% | [3] 12.4% | [4] 12% | [5] 7% | [6] -4.35%

CCCCCC(=O)c1ccccc1
inactive: [1] -27.9% | [2] -16.5% | [3] -19.3% | [4] -23.9% | [5] -8.8% | [6] -6.1%

CCCCC(CC)COB(OCC(CC)CCCC)OCC(CC)CCCC (stereo unspecified)
inactive: [1] -41% | [2] -38.3% | [3] -22.1% | [4] -0.8% | [5] -23.2% | [6] -24.3%

CO[C@H]1C[C@H]2[C@@H]3CCC4=CC(=O)C=C[C@]4(C)[C@@]3(F)[C@@H](O)C[C@]2(C)[C@@]1(O)C(=O)COC(C)=O
inactive: [1] 6.55% | [2] -0.35% | [3] 22.8% | [4] 33.2% | [5] 1.05% | [6] -6.55%

ClCCOCc1ccc(Cl)c(Cl)c1
inactive: [1] 8.8% | [2] -16.9% | [3] 6.15% | [4] -13.5% | [5] -18% | [6] 9%

O=C(Nc1ccccc1Cl)c1ccc(F)cc1
inactive: [1] -2.25% | [2] -12.2% | [3] 15% | [4] 7.4% | [5] -21.4% | [6] -3.85%

CCN(CC)c1ccc2cc(-c3nc4ccccc4n3C)c(=O)oc2c1
inactive: [1] 14.8% | [2] -6% | [3] 2.2% | [4] 6.55% | [5] 1.35% | [6] 14.1%

Cc1ccc(C#N)c2c1CCC2
inactive: [1] 2.65% | [2] -10.7% | [3] 3.05% | [4] -50% | [5] -13% | [6] 2.6%

CCOC(=O)Nc1ccccc1F
inactive: [1] 4.4% | [2] -16.1% | [3] -3.95% | [4] -6.15% | [5] 4.75% | [6] 9%

COc1cccc2c1C(c1ccc3ccccc3c1)OC2=O (stereo unspecified)
inactive: [1] -22.2% | [2] -11.4% | [3] -27.6% | [4] 12.8% | [5] -25.4% | [6] -15.5%

Nc1c(Br)cc2c(c1Br)C(=O)c1ccccc1-2
inactive: [1] 3.95% | [2] 8.8% | [3] 23.6% | [4] 8.8% | [5] 15.2% | [6] -0.05%

Cc1nc(-c2nc(C(=O)NCCC[S+](C)C)cs2)cs1
inactive: [1] -11.5% | [2] -7.85% | [3] -5.4% | [4] 3.4% | [5] -2.35% | [6] -0.2%
